High-throughput results (PubChem)
A selection: hits, their analogues and other compounds. The true share with any hit is near 2.2%.
VLA-4 inh: inhibition in a human VLA-4 binding assay; inhibition, % (about 7 µM as worked out from the volumes in the protocol); VLA-4 expressing cells, ligand binding flow cytometry; AID 2557; P13612; 330,000 tested, 0.2% active; in the data active means inhibition above about 50%
MEKK3 PB1 HTS: modulators (inhibitors or enhancers) of MEK5 binding to human MEKK3 PB1 domain; bead-based flow cytometry, Alexa488-MEK5 binding to MEKK3; actives lie on both sides; 0 = blocked by unlabeled MEK5, 100 = vehicle; AID 1529; Q99759; 290,000 tested, 1.4% active; binding response (% of control), % at 10 µM;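 active means binding response more than 3 SD above or below the average of its plate-row segment, actives on both sides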;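 further: Alexa488 bead fluorescence after subtracting the streptavidin-only scavenger bead signal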
Target sequence (Q99759 whole entry, looked up, the tested form may be a part): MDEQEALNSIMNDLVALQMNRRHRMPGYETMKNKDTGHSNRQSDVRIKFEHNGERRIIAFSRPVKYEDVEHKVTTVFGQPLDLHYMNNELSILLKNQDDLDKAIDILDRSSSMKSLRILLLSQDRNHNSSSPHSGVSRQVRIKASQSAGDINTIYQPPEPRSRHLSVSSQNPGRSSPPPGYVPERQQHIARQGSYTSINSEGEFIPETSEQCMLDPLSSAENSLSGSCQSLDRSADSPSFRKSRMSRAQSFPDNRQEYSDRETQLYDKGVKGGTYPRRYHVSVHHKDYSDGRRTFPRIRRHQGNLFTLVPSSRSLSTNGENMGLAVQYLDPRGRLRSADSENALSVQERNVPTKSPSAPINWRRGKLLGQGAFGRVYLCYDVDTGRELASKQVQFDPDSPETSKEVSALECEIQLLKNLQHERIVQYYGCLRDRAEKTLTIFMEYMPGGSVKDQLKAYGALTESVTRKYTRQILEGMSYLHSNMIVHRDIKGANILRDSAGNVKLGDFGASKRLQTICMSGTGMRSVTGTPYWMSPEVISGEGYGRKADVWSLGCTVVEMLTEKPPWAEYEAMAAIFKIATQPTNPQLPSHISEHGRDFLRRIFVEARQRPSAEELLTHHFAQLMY
MEKK2 mut-MEK5: signal of MEK5 binding to mutant human MEKK2 PB1 domain; bead flow cytometry, Alexa488-MEK5 binding to MEKK2 mutant; percent response, % at 10 µM; 290,000 tested, 0.35% active; AID 1530; in the data active means percent response above about 24%, passing the limit was not always enough
MEKK2wt PB1 HTS: raises or lowers MEK5 binding to wildtype human MEKK2 PB1 domain. bead flow cytometry, Alexa488-MEK5 binding to MEKK2 WT; actives lie on both sides. binding response (% of control), % at 10 µM. 290,000 tested, 1.1% active; in the data active means binding response below about 67% or above about 130%
MEKK2wt confirm: raises or lowers MEK5 binding to wildtype human MEKK2, retest; 5,900 tested, 2.4% active; shares compounds with MEKK3 PB1 HTS; binding response (% of control), % at 10 µM; AID 1892; bead flow cytometry, Alexa488-MEK5 binding to MEKK2 WT; actives lie on both sides; in the data active means binding response below about 16% or above about 210%; inactive means in between
MEKK2mut-MEK5: signal of MEK5 binding to mutant human MEKK2, retest | shares compounds with MEKK3 PB1 HTS | bead flow cytometry, Alexa488-MEK5 binding to MEKK2 mutant | percent response, % at 10 µM | 5,900 tested, 2% active | AID 1893; in the data active means percent response mostly above about 71%, no sharp cut-off; inactive means mostly below about 38%;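 further: higher means compound restores mutant binding toward wildtype level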
MEKK3 confirm: MEKK3-MEK5 PB1 inhibition, single concentration confirmation; shares compounds with MEKK3 PB1 HTS; bead flow cytometry, Alexa488-MEK5 binding to MEKK3; active compounds read low; binding response (% of control), % at 10 µM; 5,900 tested, 1.8% active;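 active means binding response below 72% of control, or above a set upper limit, though filed actives all read lower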;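 further: 100% = DMSO only wells and 0% = binding blocked by excess unlabeled MEK5; lower values mean stronger disruption of MEK5 binding to MEKK3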
* marks the source's active call; other numbers are inactive results; i = inactive; nt = no result given; ! = a repeat was not active; [ ] = dose if it differs, or a comment.

SMILES	VLA-4 inh	MEKK3 PB1 HTS	MEKK2 mut-MEK5	MEKK2wt PB1 HTS	MEKK2wt confirm	MEKK2mut-MEK5	MEKK3 confirm
CN(C(=O)COC(=O)c1cc([N+](=O)[O-])ccc1Cl)c1ccccc1	0	102	6	103	nt	nt	nt
Cc1c(NC(=O)c2ccc3c(c2)OCO3)cccc1-c1nc2ccccc2o1	13	131*	4	113	108	13	111
COc1cc2c(cc1NC(=O)CCC(=O)O)oc1ccccc12	14	101	0	106	nt	nt	nt
COc1ccccc1S(=O)(=O)Cc1ccc(C(=O)NCCN2CCCCCC2)o1	-4	102	19	135*	142	27	108
CCOC(=O)Cc1csc(NC(=O)CC(C)(C)CC(=O)O)n1	1	128*	25	131	97	-2	100
CN(/N=C/c1cccc(Br)c1)C1=NS(=O)(=O)c2ccccc21	25	104	1	102	nt	nt	nt
Cc1cccc(NC(=O)c2ccc(S(=O)(=O)C(F)F)cc2)c1C	16	137*	-1	103	109	0	104
CCN(CC)c1ccc(/C=C/C(=O)c2ccc(Br)cc2)cc1	i	111	431*	344*	82	-40	87
CC1CCCN(Cc2c(O)ccc3c(=O)c(-c4nc5ccccc5s4)c(N)oc23)C1 (centres undefined)	-4	111	25	161*	155	30	104
CC(Oc1ccc2c(c1)oc(=O)c1ccccc12)C(=O)NCCN1CCOCC1 (centres undefined)	-1	99	-6	97	nt	nt	nt
COc1ccc(C)cc1-n1nnnc1SCC1CCCO1 (centres undefined)	-12	103	24*	103	114	17	106
Cc1cccnc1NC(=O)c1csnn1	2	65*[inhibitor]	5	30*[inhibitor]	100	1	101
CC(C)(C)c1cc(Cl)ccc1OCCOCCN1CCCC1	5	102	10	124	nt	nt	nt
COc1ccc(CCC(=O)Nc2cccc(Cl)c2)cc1	26	130*	0	107	122	10	105
CC1Sc2ccc(C(=O)NCc3cccc(C(F)(F)F)c3)cc2NC1=O (centres undefined)	16	nt	nt	nt	nt	nt	nt
CCN1CCN(S(=O)(=O)c2ccc(Cl)c(C(=O)Nc3nnc(C)s3)c2)CC1	3	nt	nt	nt	nt	nt	nt
Cc1occc1C(=O)NNC(=O)c1ccc(F)cc1	-3	0.0*[inhibitor]	-17	-1.0*[inhibitor]	104	2	103
Oc1c(C=C2N=c3ccccc3=N2)sc(=S)n1C1CCCCC1	-2	114	-3	53*![inhibitor]	70	-13	97
Cc1ccc(C(=O)C(C)OC(=O)CN2C(=O)NC3(CCCC3)C2=O)cc1C (centres undefined)	3	nt	nt	nt	nt	nt	nt
c1ccc2[nH]c(N3CCOCC3)nc2c1	-10	107	8	109	nt	nt	nt
CCCCSc1cc(=O)[nH]c(N)n1	8	70*[inhibitor]	-20	81	101	-4	106
CN(Cc1ccc(-n2cccn2)cc1)Cc1nc(-c2cnccn2)no1	-1	101	4	101	nt	nt	nt
N#Cc1c(SCC(N)=O)nc(-c2ccccc2)c2c1CCCC2	-13	103	2	104	nt	nt	nt
CCCc1nn2c(=O)cc(CSCC(=O)Nc3ccc(OC)cc3)nc2s1	9	92	-9	94	nt	nt	nt
CC1COc2c(N3CCN(C)CC3)c(F)cc3c(=O)c(C(=O)O)cn1c23 (centres undefined)	18	108	4	112	nt	nt	nt
SMILES	VLA-4 inh	MEKK3 PB1 HTS	MEKK2 mut-MEK5	MEKK2wt PB1 HTS	MEKK2wt confirm	MEKK2mut-MEK5	MEKK3 confirm
Cc1ccc(C(=O)N2C(=S)C(c3ccc(F)cc3)=NC23CCN(C)CC3)cc1	4	106	23	151*	110	6	101
CC[n+]1c(/C=C/N(C)c2ccccc2)oc2ccc(F)cc21	i	100	-2	98	nt	nt	nt
CCOC(=O)c1ccc(NC(=O)CN2C(=O)CSCC2=O)cc1	0	132*	0	103	96	-2	93
Cc1ccc2[nH]c(=O)c(C3=NN(C(=O)CCC(=O)O)C(c4cccs4)C3)c(-c3ccccc3)c2c1 (centres undefined)	25	133*	0	102	88	-4	102
O=C(Nc1nccs1)c1ccc(-c2ccc(Cl)cc2)o1	-10	3.0*[inhibitor]	-26	3.0*[inhibitor]	105	0	99
CN1/C(=C\C=C2/C(=O)Oc3ccccc3C2=O)C(C)(C)c2ccccc21	-318	50*[inhibitor]	-13	75	84	-30	93
CCN1CCN(Cc2ccc(NC(=O)c3cc(NC(=O)c4cc(-c5ccc(OC)cc5)n[nH]4)cc(OC)c3)cc2C(F)(F)F)CC1	4	125*	167*	167*	312*	173*	117
CCC(C)c1ccccc1N1CC(C(=O)Nc2ccc(N3CCOCC3)cc2)CC1=O (centres undefined)	16	nt	nt	nt	nt	nt	nt
CCn1c(SC(C)C(=O)Nc2ccc3c(c2)OCCO3)nnc1C1CC1 (centres undefined)	2	nt	nt	nt	nt	nt	nt
COc1ccc(NC(=O)CSc2ccc3c4c(cccc24)C(=O)c2ccccc2-3)cc1	i	93	-9	56*[inhibitor]	68	-18	90
COc1ccccc1NC(=O)CSc1nnc(C2CCCCC2)n1-c1ccccc1	-10	92	-19	87	nt	nt	nt
COc1ccc(-c2nc(C)sc2CC(=O)O)cc1OC	-5	96	-9	92	nt	nt	nt
CC(Cc1c[nH]c2ccccc12)NC(N)=O (centres undefined)	11	129*	0	111	107	13	111
CCOC(=O)C1CCN(C(=O)c2cccc(NC(=O)C(CC)CC)c2)CC1	12	81*[inhibitor]	-12	81	100	0	100
COC(=O)Cc1cc(=O)oc2cc(O)ccc12	13	95	-3	96	nt	nt	nt
Cc1ccc(C2=NS(=O)(=O)N(C)C(C(=O)N3CCOCC3)=C2)cc1	8	97	0	99	nt	nt	nt
O=[N+]([O-])c1ccc(N/N=C/c2cn(-c3ccccc3)nc2-c2ccccc2)cc1	-274	97	27*	11*	114	14	100
CN(C)CCP(=O)(c1ccccc1)c1ccccc1	0	96	-1	96	nt	nt	nt
Cn1cc(CN2CCCC(C(=O)c3nccn3C)C2)c(-c2cccc(Cl)c2)n1 (centres undefined)	9	103	2	100	nt	nt	nt
